Among all 300,000 compounds or so, about 1,100 (0.37%) were called active. The entries come from a sample that favours actives as a whole. A number with no mark means an inactive call.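 Rule for the calls: active = inhibition past about -25% in most replicates, and total fluorescence under double the plate's negative control median (limit read from the data); inconclusive = replicates evenly split on the limit, or fluorescence at least double controls; inactive = too little inhibition in most replicates.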
These molecules were tested against Zinc finger protein mex-5 (Caenorhabditis elegans) (UniProt Q9XUB2) (assay: MEX-5 zinc finger RNA-binding disruptors – biochemical, C. elegans, fluorescence polarization, MLPCN library, primary screen (AID 1832;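 note: 0% = DMSO and -100% = 5 µM competing unlabeled TCR2 RNA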)). Details: MEX-5/FITC-TCR2 RNA binding, at 10 µM, hits give low values.
Zinc finger protein mex-5 (Caenorhabditis elegans), sequence (Q9XUB2 whole entry, looked up): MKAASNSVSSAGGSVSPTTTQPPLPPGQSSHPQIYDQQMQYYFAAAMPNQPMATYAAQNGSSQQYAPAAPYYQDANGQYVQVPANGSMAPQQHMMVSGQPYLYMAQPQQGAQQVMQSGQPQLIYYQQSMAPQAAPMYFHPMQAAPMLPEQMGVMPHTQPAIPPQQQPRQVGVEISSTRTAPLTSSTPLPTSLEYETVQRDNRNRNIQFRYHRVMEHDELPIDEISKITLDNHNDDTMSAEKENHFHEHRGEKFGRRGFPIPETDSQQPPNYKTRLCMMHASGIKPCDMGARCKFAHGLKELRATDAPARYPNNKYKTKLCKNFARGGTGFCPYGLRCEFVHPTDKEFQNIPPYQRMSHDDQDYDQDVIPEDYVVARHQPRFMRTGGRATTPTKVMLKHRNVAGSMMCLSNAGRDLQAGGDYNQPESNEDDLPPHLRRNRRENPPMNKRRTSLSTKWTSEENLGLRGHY

| Compound | activity score (negative = inhibition of binding) |
| --- | --- |
| CCOC(=O)c1sc2nc(CSc3ccccc3)[nH]c(=O)c2c1C | 3.85% |
| O=C(O)CCn1cc(/C=C/C(=O)c2ccc(Cl)cc2)c(-c2cccc(Br)c2)n1 | -3.47% |
| COC(=O)C1=C[C@@H](C(=O)OC)[C@@H]2C3=C(C(=O)[C@]2(C)NC(=O)c2ccccc2)[C@H](C)n2c(=O)n(C)c(=O)n2[C@@H]3C1 | 0.374% |
| Cc1cc2oc3ccc(NCCC4CCCN4C)cc3c(=O)c2cc1C (centres undefined) | -10.1% |
| Cc1cccn2c(=O)c3cc(C(=O)NCC4CCCO4)c(=N)n(Cc4ccc(F)cc4)c3nc12 (centres undefined) | -0.627% |
| COc1ccc(Nc2nc(-c3cccnc3)nc3ccccc23)cn1 | -55.5% (active) |
| CC(C)C[C@H](NC(=O)N1CC(=O)Nc2ccccc21)C(=O)N[C@H](Cc1ccccc1)C(=O)O | 2.99% |
| CCCc1nnc(NC(=O)CCC(=O)N2CCN(S(=O)(=O)c3ccc(OC)cc3)CC2)s1 | 2.03% |
| COc1c(O)cc2oc(-c3ccc(O)c(O)c3)cc(=O)c2c1O | -34.4% (active) |
| O=C1c2ccccc2C(Nc2ccc3c(c2)OCCO3)N1Cc1ccco1 (centres undefined) | -1.03% |
| O=C(Cn1cncn1)N/N=C/c1c2ccccc2cc2ccccc12 | -30% (active) |
| COc1ccc(C(=O)/C=C/c2ccc(-c3ccccc3)cc2)cc1CSCC(=O)O | -31.8% (active) |
| COc1ccc(C(=O)c2c(C)c(CCC#N)n3ccccc23)c(OC)c1 | -2.13% |
| CCOC(=O)COc1cc(O)c2c(=O)cc(-c3ccccc3)oc2c1 | 0.422% |
| COc1ccc(Cn2c(-c3ccc(Cl)cc3)c[n+]3ccccc23)cc1 | 2.75% |
| COc1ccc(CCn2c(NN=C3CCCC3)nc3c2c(=O)[nH]c(=O)n3C)cc1 | 1.31% |
| Cc1c(C=O)c2ccccc2n1CC(=O)O | -1.11% |
| CC(C)[C@H](NC(=O)N1c2ccccc2NC(=O)[C@@H]1C(C)C)C(=O)N[C@H](C(=O)O)c1ccccc1 | 1.76% |
| COC(=O)c1ccc(NC(=O)c2cc3c(CO)cnc(C)c3oc2=Nc2cccc(C(N)=O)c2)cc1 | -0.18% |
| Cc1ccc2c(c1)C(c1ccccc1)N(C(=O)c1ccc(F)cc1)CC(=O)N2 (centres undefined) | -0.463% |
| O=C(Nc1cc2c3c(c1)C1CCCC1CN3CC1CCCC21)c1ccc([N+](=O)[O-])cc1 (centres undefined) | 0.805% |
| CN1C(=O)c2cccc3c(N)ccc(c23)C1=O | -51.4% (active) |
| COC(C(=O)NCc1ccccc1C)c1ccccc1 (centres undefined) | -0.406% |

| Compound | activity score (negative = inhibition of binding) |
| --- | --- |
| COc1ccc(C(=O)NNC(=O)c2cnccn2)cc1[N+](=O)[O-] | -64.4% (active) |
| Cc1cccc(NC(=O)COC(=O)CCc2ccccc2)c1C | 0.968% |
| COc1cc(/C=C2/C(=O)ON=C2C)ccc1OCc1cccc(F)c1 | -9.55% |
| COc1ccc(C(=O)/C=C/c2cccnc2)c(OC)c1 | 0.878% |
| COc1ncnc2c1N=C1CC(C)(C)CC(N)=C1S2 | -36.1% (active) |
| Oc1[nH]c2ccc(Br)cc2c1N=Nc1nn[nH]n1 | -74.2% (active) |
| CSc1nc(C)nc(C2CC2)c1C#N | 0.165% |
| CCOc1ccc(C(=O)NC2CCN(CC(=O)NCc3cccs3)CC2)cc1 | -1.2% |
| Cc1cc(=O)n2nc(N3CCCC(C(=O)NCc4cccc(Cl)c4)C3)sc2n1 (centres undefined) | 0.58% |
| C=CCn1cc(Cl)cc(C(=O)Nc2ccccc2)c1=O | -0.689% |
| Cc1cc(C)c(/C=C2\C(=O)Nc3ccccc32)[nH]1 | -49.3% (active) |
| CCOC(=O)C(Cc1ccccc1)NC(=O)CCC(=O)c1ccc(OC)cc1 (centres undefined) | -0.523% |
| c1ccc2c(c1)CCc1snnc1-2 | 2.39% |
| Cc1ccc(/C=C/C(=O)Nc2ccc([N+](=O)[O-])c(NC(=O)/C=C/c3ccc(C)o3)c2)o1 | 1.59% |
| C=CCN1C=C2C(=O)C(C)(OC(=O)CCc3ccccc3)C(=O)C=C2C=C1c1ccc(C#N)cc1 (centres undefined) | -5.84% |
| CCOC(=O)NC(=O)C(=CNc1cccc(OC)c1)C(=O)NC(=O)OCC | -0.689% |
| Cc1nn(C(C)C(=O)NCCC2=CCCCC2)c(=O)c2nn(-c3ccccc3)c(C)c12 (centres undefined) | -2.35% |
| CCOC(=O)N1CCC(NC(=O)C(NS(=O)(=O)c2ccc3c(c2)CCN3C(=O)CC)C(C)C)CC1 (centres undefined) | -1.98% |
| COc1ccc(CNc2nc3c(c(=O)[nH]c(=O)n3C)n2Cc2ccccc2)cc1 | -0.659% |
| CCCCCCn1c(CN2CCCC(C)C2)nc2c1c(=O)n(C)c(=O)n2C (centres undefined) | -0.485% |
| COc1ccc(/C=C2\SC(=S)N(CCC(=O)Nc3ccccn3)C2=O)cc1OC | -2.36% |
| O=C(COC(=O)c1ccc(F)cc1F)Nc1ncccn1 | -8.66% |
| COC(=O)CSc1nnc(NC(=O)CCc2ccccc2)s1 | 0.825% |

| Compound | activity score (negative = inhibition of binding) |
| --- | --- |
| O=C(Nc1ccc(C(=O)N2CCCCC2)cc1)c1cccc([N+](=O)[O-])c1 | 1.72% |
| COc1ccc(-c2n[nH]c3c2CN(C(=O)c2ccc(F)cc2)CC3)cc1 | 0.485% |
| CC(C)Cc1nnc(NC(=O)CCc2ccccc2)s1 | -0.0404% |
| COc1cc(C(=S)N2CCOCC2)cc(OC)c1OC(=O)c1ccc([N+](=O)[O-])cc1[N+](=O)[O-] | -2.68% |
| Nc1ccc2nc3c(=O)[nH]c(=S)[nH]c3nc2c1 | -47.2% (active) |
| Cc1cc(C(=O)Nc2c(C)n(C)n(-c3ccccc3)c2=O)cs1 | 2.16% |
| O=C(N/N=C/c1ccc([N+](=O)[O-])o1)c1cn(-c2ccccc2)nc1-c1ccc(F)cc1 | -3.11% |
| COc1ccc(OC)c(-n2cc3c(=O)n(C)c(=O)n(C)c3c2)c1 | -2.26% |
| Cc1nonc1C1CCCN1Cc1nc(-c2ccc(F)cc2F)oc1C (centres undefined) | -2.15% |
| CCCCN(C(=O)c1ccc(OC(F)(F)F)cc1)c1c(N)n(CCC)c(=O)[nH]c1=O | 1.98% |
| COc1ccccc1Oc1nc(-c2cccnc2)nc2ccccc12 | 3.68% |
| COc1ccc(NC(=O)CCn2ccnc2)c(OC)c1 | -0.322% |
| CC1(OC(=O)C2CCCC2)C(=O)C=C2C=C(c3ccc(C#N)cc3)OC=C2C1=O (centres undefined) | -40% (active) |
| Cc1nc(CN(C)C(=O)CC2C(=O)NCCN2Cc2ccc(F)cc2)cs1 (centres undefined) | -3.2% |
| Cc1ccc(-c2nn(-c3ccccc3)cc2/C=C2\SC(=S)N(CCCCCC(=O)O)C2=O)o1 | -7.25% |
| COC(=O)[C@H](Cc1ccccc1)NC(=O)Nc1ccc(OC)cc1 | -2.47% |
| Brc1cc(/C=N/n2cnnc2)oc1Br | 0.986% |
| COc1ccc2c(C)c(CCC(=O)NC3CC3)c(=O)oc2c1C | -3.04% |
| Cc1cc(/C=C2\SC(=O)N(C)C2=O)c(C)n1-c1cccc(C(=O)O)c1 | -1.93% |
| CCOc1ccc(C2=CC(c3ccccc3)n3ncnc3N2)cc1 (centres undefined) | 0.973% |
| CN(C)c1ccc(NC(=S)N(CCc2ccccc2)C2CC(=O)N(c3c(Cl)cccc3Cl)C2=O)cc1 (centres undefined) | 0.224% |
| O=C(Nc1c2c(nn1-c1cccc(Cl)c1)CS(=O)(=O)C2)c1cccs1 | -4.55% |
| CNC(=O)/C(C#N)=C/c1c(F)cccc1Cl | 0.288% |

| Compound | activity score (negative = inhibition of binding) |
| --- | --- |
| CN1c2ccc(C=O)c3c(C=O)ccc(c23)N(C)C1(C)C | -35.3% (active) |
| CCn1nc(C)c(NC(=O)/C=C/c2ccc(OC)c(COc3ccc(Br)cc3)c2)c1C | -2.54% |
| CCN(CC)CCOc1ccc2c(c1)C(=NNC(=O)c1ccccn1)c1cc(OCCN(CC)CC)ccc1-2 | -21.9% |
| O=C(C1=C(O)C(=O)N(Cc2ccccc2)C1c1cccnc1)c1ccco1 (centres undefined) | -1.21% |
| COc1cccc(OCC(=O)NNC(=O)c2cnccn2)c1 | -22.4% |
| CC(Cc1ccccc1)C(=O)N(C)Cc1ccccc1 (centres undefined) | 2.02% |
| COCCCNCC(=O)Nc1sc(C)c(C)c1C(=O)OC | 0.906% |
| COc1ccc(CC(=O)NCc2nnc(SCC(=O)Nc3ncc(C)s3)n2C)cc1 | 0.258% |
| O=C(C1=C(O)C(=O)N(Cc2ccccc2)C1c1ccco1)c1ccco1 (centres undefined) | 0.4% |
| NS(=O)(=O)c1ccc(NC(=O)/C=C/c2ccccc2Cl)cc1 | -0.539% |
| O=C(COC(=O)CCc1c[nH]c(=O)[nH]1)Nc1ccccc1Cl | -36.5% (active) |
| CNC(=O)CN1C(=O)NC(c2ccccc2)(c2ccccc2)C1=O | 2.16% |
| O=C(N/N=C\c1ccc(-c2ccc(Cl)c(Cl)c2)o1)C(=O)N1CCCC1 | -55.2% (active) |
| CCn1c(/C=C/c2ccc([N+](=O)[O-])o2)nc2ccccc2c1=O | -34.2% (active) |
| Cc1cc([N+](=O)[O-])ccc1NC(=O)c1ccc(NC(=O)C(C)C)cc1 | 0.662% |
| CSc1nnc(SCc2nc3sc(C(=O)O)c(C)c3c(=O)[nH]2)s1 | -39.1% (active) |
| CCN(Cc1ccccc1)C(=O)CCS(=O)(=O)c1ccc2c(c1)oc(=O)n2C | -0.201% |
| CCOc1ccc(N=Cc2c(O)n(-c3cccc(C)n3)c(=O)c3ccccc23)cc1 | -1.96% |
| Cc1ccc(C2NC(=S)NC3=C2N2CCC3CC2)cc1 (centres undefined) | 0.478% |
| CC1CC(C)CN(c2ccc(S(=O)(=O)N3CCOCC3)cc2)C1 (centres undefined) | -0.658% |

From PubChem BioAssay AID1832 (Broad Institute, 2009)
